NPR1 antag = antagonists of human natriuretic peptide receptor Npr1. P16066. HEK293 hNpr1 GloSensor cGMP, ANP-stimulated luminescence. Potency, µM (doses to about 46.3 µM), for the others: top-dose activity change, negative = inhibition, most hits filed as inhibitors. 1.6% of 76,000 active. AID 1347048; calls by dose curve; note: nearly all actives have a fitted effect of over 60% in size
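Compound pre-incubated 30 min at room temperature on GloSensor-loaded HEK293 cells stably carrying hNpr1 and the pGS-40F cGMP biosensor. Stimulation uses hNppA at 0.1 nM final; luminescence is taken at baseline and 20 min post-agonist.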
FLuc inh = Photinus pyralis luciferase inhibition. AID 1347043. purified P. pyralis luciferase, luminescence, biochemical. 2.5% of 76,000 active. P08659. Potency, µM (highest dose often 115 µM), actives largely listed as inhibitors; note: nearly all actives have a fitted effect of over 65% in size
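Purified 10nM P. pyralis luciferase with 10uM D-luciferin and 10uM ATP in 50mM Tris acetate pH 7.5, 10mM Mg acetate, 0.01% Tween-20, 0.05% BSA. qHTS titration; luminescence read by CCD imager.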
HEK293 tox = HEK 293 cell cytotoxicity. 6.6% of 94,000 active. HEK 293 viability, ATP luminescence (CellTiter-Glo), 48-72 h. Potency, µM (series often up to 115 µM), for inactives: top-dose activity change, negative = cytotoxicity, hits mostly inhibitors; note: nearly all actives have a fitted effect of over 60% in size
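Viability of HEK 293 cells, plated at 250 cells/well, was judged by cellular ATP after compound treatment for 48 or 72 hr. Luminescence was imaged 10 min after CellTiter-Glo addition at room temperature.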
3T3 cytotox = NIH 3T3 cell cytotoxicity | 4.3% of 94,000 active | NIH 3T3 viability, CellTiter-Glo ATP luminescence, 48-72 h | Potency, µM (doses to about 96.7 µM), inactives show at the highest dose activity change, negative = cytotoxicity, actives largely listed as inhibitors; note: nearly all actives have a fitted effect of over 55% in size
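Luminescent ATP readout (CellTiter-Glo, 10 min RT) after 48 or 72 hr compound exposure of NIH 3T3 cells seeded at 400 cells/well in 1536-well format; quantitative HTS.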
GPT2 inh = GPT2 alanine aminotransferase inhibition; Recombinant GPT2, coupled pyruvate oxidase/HRP Amplex Red fluorescence; Potency, µM (top dose mostly 57.7 µM), for the others: at the top dose activity change, negative = inhibition, most hits filed as inhibitors; Q8TD30; 0.25% of 100,000 active; AID 1671188; note: nearly all actives have a fitted effect of over 60% in size
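Inhibition is scored from Amplex Red fluorescence generated when pyruvate oxidase and HRP act on pyruvate released by GPT2. Reactions contain 10ng/uL enzyme, 250uM a-KG and 2mM L-alanine and run 30 min at room temperature.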
Numbers without * were called inactive; i = inactive; ? = inconclusive; · = not tested or not shown; [ ] = another dose, or the depositor's remark. This is a sample that favours compounds with a hit; in the whole collection about 10% have one here. Unless noted, calls come from the whole dose curve; as a rule, active = well fitted curve in the direction sought with a large enough effect; inconclusive = small, poorly fitted or top-dose-only effect, or another doubt; inactive = no such curve, though single readings can be large; an effect the other way counts as inactive or inconclusive. % is set by controls: 0 for no effect and ±100 for the full control effect; potency is the fitted concentration of half-maximal effect.

SMILES	NPR1 antag	FLuc inh	HEK293 tox	3T3 cytotox	GPT2 inh
Cc1oc(C(O)c2ccccc2)nc1C(=O)Nc1ccc2[nH]ccc2c1 (stereo not drawn)	-5%[70.6 µM]	50µM*	100µM*	?	4%[88.5 µM]
CCn1c(C2CCN(S(=O)(=O)c3ccc(OC)cc3)CC2)nn(C)c1=O	1%	i	-7%	-21%	i
O=C(Cc1ccc(N(Cc2ccccc2)C(=O)c2ccco2)cc1)NCc1ccc(F)cc1	-13%	i	40µM*	?	i
COc1ccccc1C(=O)NC1CCCc2c1[nH]c1c(Cl)cccc21 (stereo not drawn)	5%	i	?	?	i
Cc1nc(-c2ccc(Cl)cc2)n(Cc2ccccc2F)c(=O)c1CCO	3%	i	45µM*	?	3%
COCc1ccccc1-c1nccc2c(=O)cc(-c3cnn(C)c3)oc12	1%[70.6 µM]	i	-10%[172 µM]	?	-15%[88.5 µM]
COC[C@@H]1CNC[C@H]1c1nc(C)no1	-4%	i	89µM*	-7%	i
COCC(=O)NC1CCN(c2nccc(Nc3ccc(C)cc3)n2)CC1	·	·	?	35µM*	i
O=C(c1ccc(F)cc1)N1CCC(Cc2nc(C3CCOCC3)no2)CC1	?	i	?	?	2%
Cc1ccc(OCc2cc(C(=O)NC(Cc3ccccc3)c3ccccc3)no2)cn1 (stereo not drawn)	?	?	?	?	-1%
Nc1nc2c(ncn2[C@@H]2O[C@H](CO)[C@@H](O)[C@H]2O)c(=O)[nH]1	·	·	·	·	i
Cc1ccsc1C(=O)N1CCN(C(=O)c2nnn3c2COC(c2ccccc2)C3)CC1 (stereo not drawn)	-14%	i	?	-17%	-21%
CN(Cc1ccccc1)C(=O)C[C@@H]1c2nc(NC(=O)c3ccc(F)cc3)sc2C[C@@H]2[C@](C)(CO)[C@H](O)CC[C@]21C	-10%	i	?	25µM*	i
Cc1ccc(C(=O)NC2CCN(c3cn[nH]c(=O)c3)CC2)cc1C	2%	i	-3%	-11%	2%
COCC(=O)N1CC[C@@H](CC(=O)O)[C@@H](CCN2CCN(c3ccc(F)cc3)CC2)C1	4%[70.6 µM]	i	-2%[172 µM]	3%[138 µM]	-8%[88.5 µM]
Cc1ccc(OC(=O)N2CCC(Oc3ccc4c(cnn4CCC(=O)O)c3)CC2)cc1	4%[70.6 µM]	i	-11%[172 µM]	35µM*	1%[88.5 µM]
O=C(NCc1ccccc1)N1CC(Oc2cccc(-c3nc(-c4ccccc4)no3)c2)C1	-20%	i	18µM*	?	i
O=C1[C@@H]2C[C@@H](CN2C(=O)C2CC2)Oc2ccccc2N1Cc1ccccc1	1%[70.6 µM]	i	-13%[172 µM]	-1%[138 µM]	3%[88.5 µM]
COc1ccc(-c2cn3cc(C(=O)NCCc4ccccc4)nc3s2)cc1	·	·	-11%	0%	-2%
O=C(Nc1ccccc1)N[C@H]1CO[C@H]2[C@@H]1OC[C@@H]2Nc1nccc(-c2cccs2)n1	-15%[70.6 µM]	?	63µM*	?	-4%[88.5 µM]
CCS(=O)(=O)N1C[C@@H](COC)[C@H](c2nc(C)no2)C1	3%	i	i	i	-1%
Cc1cc(C)cc(-c2ccc(CN3CCCC(NC(=O)Cc4ccc(F)cc4)C3)cc2)c1 (stereo not drawn)	·	·	32µM*	?	3%
CN(Cc1cccnc1)c1nc2c(c(=O)[nH]1)CCN(Cc1cccc(Cl)c1F)CC2	-12%	i	25µM*	?	-10%
COc1ccccc1Nc1ccnc(N2CCN(C(=O)c3ccc(F)cc3)CC2)n1	·	·	50µM*	22µM*	1%
FC(F)(F)c1cccc(C2=NOC3(CCCN(Cc4cccs4)C3)C2)c1 (stereo not drawn)	-9%	i	?	35µM*	-9%
SMILES	NPR1 antag	FLuc inh	HEK293 tox	3T3 cytotox	GPT2 inh
O=C(Cc1c(F)cccc1Cl)N1CCC(c2noc(COc3ccc(F)cc3)n2)CC1	?	i	89µM*	?	i
O=C(C1CCN(c2nccc(Nc3ccccc3Cl)n2)CC1)N1CCN(Cc2ccccc2)CC1	·	·	?	32µM*	i
COc1ccccc1-c1cc(C(=O)Nc2cccc(C(F)(F)F)c2)c2cnn(C)c2n1	·	·	14µM*	?	·
COc1ccc2nc(C[C@@H]3C[C@@H](C(C)C)[C@H](CNC(=O)[C@@H]4CCCC[C@@H]4C(=O)O)C=C3C)[nH]c2c1	6%	i	3%	-4%	i
COc1cccc(Nc2cc(CN3CCC(C)(NC(C)=O)CC3)cc(OC)c2)c1	-1%[70.6 µM]	i	112µM*	100µM*	-10%[88.5 µM]
COc1cccc(CN2C[C@H]3[C@H](C2)[S+](=O)([O-])C(C)(C)C(=O)N3CCOc2ccccc2)c1	-2%	i	?	-19%	-1%
COc1ccc(-c2cc3c(=O)n(CCNC(=O)c4ccc(C)c(F)c4)ccn3n2)cc1	-17%	i	3%	-14%	i
COc1ccc(CN(C(=O)c2ccco2)c2ccc(CC(=O)NCc3ccc(F)cc3)cc2)cc1	-17%	i	?	20µM*	i
O=C(NC1CCN(c2cc(-c3ccccc3)[nH]n2)CC1)c1ccc2ccccc2n1	-24%	i	50µM*	28µM*	i
Cc1cc(Cl)ccc1NC(=O)C1CCN(C(=O)c2ncn3c2COC(c2ccc(F)cc2)C3)CC1 (stereo not drawn)	-20%	?	?	-7%	i
Cc1ccc(Nc2ccnc(N3CCC(C(=O)NCC4CC4)CC3)n2)cc1	·	·	?	32µM*	i
COc1cccc(CN2CCC[C@@H](O)[C@H](NC(=O)c3ccc(OCc4ccccc4)cc3)C2)c1	-15%	i	?	35µM*	i
CN(C)C(=O)C1CCCN(c2nccc(Nc3ccccc3F)n2)C1 (stereo not drawn)	·	·	?	?	i
COc1ccccc1NC(=O)Cc1cccn1-c1ccc(Cl)cc1	-21%	i	?	?	i
O=C(NCc1ccc(C(F)(F)F)cc1)C1CCCN(c2nccc(Nc3ccccc3F)n2)C1 (stereo not drawn)	·	·	?	32µM*	i
Cc1cc(C)cc(-c2ccc(CN3CCCC(NC(=O)c4ccccn4)C3)cc2)c1 (stereo not drawn)	·	·	?	14µM*	-10%
CC1=C[C@@H](CN2CCN(CCO)CC2)[C@H](C(C)C)C[C@H]1Cc1nnc(Cc2c[nH]c3ccccc23)o1	-17%	i	?	28µM*	0%

Bioassay records from PubChem BioAssay.
